Each structure is given as a SMILES string. Screen size: about 340,000 compounds; about 930 (0.27%) were called active. The list comes from a sample in which actives are over-represented; it also holds similar structures and randomly drawn compounds. Unmarked numbers belong to inactive results.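 Rule for the calls: active = inhibition above the screen-wide average of all tested compounds plus 3 SD (cut at about 25% in these data); inactive = the rest.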

The record followed here is PubChem BioAssay AID492972 (The Scripps Research Institute Molecular Screening Center, 2010).

Chain of Platelet-activating factor acetylhydrolase IB subunit alpha1 (Homo sapiens) (Q15102 whole entry, looked up): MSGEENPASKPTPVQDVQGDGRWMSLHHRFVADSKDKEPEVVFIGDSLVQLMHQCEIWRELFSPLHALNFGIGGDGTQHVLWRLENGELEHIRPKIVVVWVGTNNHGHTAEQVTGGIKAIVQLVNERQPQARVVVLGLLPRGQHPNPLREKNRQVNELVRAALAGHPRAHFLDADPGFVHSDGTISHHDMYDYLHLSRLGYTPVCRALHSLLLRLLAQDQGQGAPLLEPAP

This assay has as its target Platelet-activating factor acetylhydrolase IB subunit alpha1 (Homo sapiens) (UniProt Q15102). The assay is described as follows: PAFAH1B3 enzyme inhibitors, primary screen, biochemical, fluorescence polarization, human (AID 492972).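 Note: 0% = enzyme with DMSO only and 100% = wells lacking PAFAH1B3 protein.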 The settings on record: recombinant PAFAH1B3, FP-rhodamine probe, at 3.39 µM, hits give high values.
One may read the inhibition as the change of the read-out against control, counted positive when it falls. Take `OCCNc1nc2ccccc2n1-c1ncnc2sc3c(c12)CCC3`: the inhibition was 10.6%.

As to `CCCc1ccc(OCC(O)CN2CCN(C(=O)OCC)CC2)cc1` (stereo not given), the inhibition is -2.88%.

Regarding `N#CC(Cc1cc2ccccc2n1S(=O)(=O)c1ccccc1)OCc1ccccc1` (stereo not given), the inhibition was 4.5%. `CCOC(=O)C1=C(CN2CCc3ccccc32)NC(=O)NC1c1cc(C)ccc1C` (stereo not given): the inhibition is 0.4%. The figure for `O=C1C(Cl)=C(Oc2ccccc2)C(=O)c2ccccc21` is 37.3% (active); for `N#CCC(=O)N/N=C/c1cn(Cc2ccc3ccccc3c2)c2ccccc12` it is -0.94%; for `Cc1ccc(C)c(NC(=O)COC(=O)CSc2ccccc2)c1` it is 1.73%. As for `O=C(Nc1ccccc1Cl)N1CCN(c2ccc3nncn3n2)CC1`, the inhibition is 2.34%. The figure for `Cc1nc(CNS(=O)(=O)c2ccc(Oc3ccccc3)cc2)cs1` is 13.7%; for `Cc1ccc(C)c(NC(=O)NNC(=O)c2ccc3ccccc3c2O)c1` it is 39.8% (active). As to `CC(C)c1ccc(S(=O)(=O)N2CCN(C(=O)CN3C(=O)NC(C)(c4ccccc4)C3=O)CC2)cc1` (stereo not given), the inhibition is 5.24%.

In the case of `Cn1ncc2c(Nc3cccc4ccccc34)ncnc21`, the inhibition is -1.17%. The figure for `COc1ccc(S(=O)(=O)N2CCOCC2)cc1NC(=O)Cc1coc2cc(C)ccc12` is 9.79%. In the case of `COc1cccc(N(CC(=O)NCCSc2ccccn2)S(C)(=O)=O)c1` it was 12.7%; in that of `O=C(CCCC(=O)N(CC(=O)NC1CCCC1)Cc1ccccc1Cl)Nc1ccccn1`, 7.22%; in that of `CCOC(=O)c1ccc(-c2ccc(C(=O)Nc3cccnc3)o2)cc1`, -6.74%. On to `COC(=O)C1=C[C@@H](C(=O)OC)[C@@H]2C3=C(C(=O)[C@]2(C)NC(=O)c2ccccc2)[C@H](C)n2c(=O)n(C)c(=O)n2[C@@H]3C1`, for which the inhibition is 4.02%. For the molecule `O=C(CN1C(=O)NC2(CCCCCC2)C1=O)Nc1ccc([N+](=O)[O-])cc1`, the inhibition is 7%.

Turning to `CCCCNC(=O)N(O)C1N(/N=C/c2ccc(N(C)C)cc2)C(=S)SC1(C)C` (stereo not given), the inhibition is 40.5% (active). As for `COc1ccccc1C(=O)c1ccccc1C(=O)c1ccccc1`, the inhibition was 8.6%. Take `NC(=O)[C@H]1CC2(CC(c3cccc(NC(=O)[C@H]4CCC(=O)N4)c3)=NO2)CN1C(=O)c1ccccc1C(=O)c1ccccc1` (stereo not given in full): the inhibition is -3.78%. In the case of `O=C(Nc1ccc(CN2CCOCC2)cc1)c1cc(Cl)ccc1Cl` it was 7.42%; in that of `CCc1ccc(OCC(=O)NCC(c2ccc(Cl)cc2)N2CCCCC2)cc1` (stereo not given), 1.46%. Regarding `CN1CCN(C(=O)c2cnn(-c3ccccc3)c2NC(=O)c2ccc([N+](=O)[O-])cc2)CC1`, the inhibition is 6.79%. In the case of `Cc1cc(OCCN2CCCC2)cc(C(C)C)c1`, the inhibition was 3.65%. Turning to `CCOC(=O)c1[nH]c2ccccc2c1N=C(C)N(CC)CC`, the inhibition was 9.46%. Turning to `O/N=C1\CC2(Cc3nonc31)OCCO2`, the inhibition was 2.79%. For `CN1C(c2ccc(F)cc2)=CS/C1=C(/C#N)c1nnc2n1-c1ccccc1SC2`, the inhibition is 25.7% (active). `CCN1CCc2nc(NC(=O)c3cc(F)c(F)cc3Cl)sc2C1`: the inhibition was 1.2%. Regarding `O=C1Nc2c(Br)cc(Br)cc2C1(O)N1CCOCC1` (stereo not given), the inhibition is 38% (active). In the case of `CN1/C(=c2/s/c(=C3/C(=O)N(c4ccccc4)NC3=Nc3ccccc3)n(C)c2=O)C(C)(C)c2ccccc21`, the inhibition is 6.84%.

Turning to `COc1ccc(C2=NS(=O)(=O)N(C)C(C(=O)N(C)Cc3ccccc3)=C2)cc1`, the inhibition is 9.43%.

`Fc1c(F)c(C(F)(F)F)c(F)c(F)c1N1CCN(c2ccc3nnc(C(F)(F)F)n3n2)CC1`: the inhibition is 6.38%. As for `CSCCC(NC(=O)COc1ccccc1)C(=O)Nc1ccc(C)cc1` (stereo not given), the inhibition is 3.02%. Regarding `O=C(O)c1ccc(Cn2cnc3c(=S)nc[nH]c32)cc1`, the inhibition is -3%. In the case of `COc1ccc(NC(=O)ON=C2c3ccccc3-c3ccccc32)cc1` it was 31.6% (active).

For `C/C=N/N(c1ccccc1)c1ccccc1`, the inhibition is 0.33%. Take `Cn1ncc(Br)c1C(=O)NC1CCCC1`: the inhibition was 4.81%.

On to `CN(C(=O)c1cccc(NC(=O)Cc2cccc(NC(=O)C3CCCN(C(=O)C4CC4)C3)c2)c1)C1CCC1` (stereo not given), for which the inhibition is 1.82%. The figure for `O=C(O)/C=C/c1ccc(OCCCF)cc1` is 9.5%; for `ON=C1/C(=N\O)CC2(C/C1=N/O)OCCO2` it is 32.1% (active); for `Nc1ccc2nc3c(=O)[nH]c(=S)[nH]c3nc2c1` it is 48.8% (active). The figure for `CCOC(=O)CC(NC(=O)C1c2ccccc2Oc2ccccc21)c1ccc(C)cc1` (stereo not given) is 6.13%; for `O=C(Nc1ccc(Br)cc1)C1CCC(=O)N1Cc1ccccc1Cl` (stereo not given) it is 7.1%. As to `O=C(NCCc1ccccc1)Oc1ccc(Cl)cc1`, the inhibition is 2.38%.

`COc1cc(OC)cc(-c2c(C#Cc3ccsc3)c3cc(-c4ccc(SC)cc4)ccc3n2C)c1`: the inhibition is 11.8%.

As for `Cc1ccc(-c2cc(C(=O)NCc3cn(C)nc3C)c3cc(Br)ccc3n2)cc1`, the inhibition is -4.68%. For the molecule `COc1ccc(C(C)=O)cc1COC(=O)Cn1cnc2ccccc2c1=O`, the inhibition was 6.33%. Consider `COc1ccc(C(=O)NC(=S)N2CCCCC2c2cccnc2)cc1OC` (stereo not given), for which the inhibition was -1.07%.

For the molecule `CCn1ncc(C2=NOC(C(=O)Nc3ccccc3C(=O)OC)C2)c1C` (stereo not given), the inhibition was 9.12%.

As for `COc1ccc([N+](=O)[O-])cc1NCC(=O)c1ccc(C)cc1`, the inhibition was 8.91%. Consider `CCC(C(=O)Nc1ccc(C(C)C)cc1)c1ccccc1` (stereo not given), for which the inhibition was -2.07%.

In the case of `CC1CCN(CCCn2c(SCC(=O)NC3CCCC3)nc3ccccc3c2=O)CC1`, the inhibition is 6.29%. As for `COc1ccccc1NS(=O)(=O)N(C)C`, the inhibition was -5.67%. `O=C(COc1ccccc1)Nc1cc2c3c(c1)CC(=O)N3CCC2`: the inhibition was 3.19%.

Turning to `COC(=O)c1ccccc1NC(=O)CSc1n[nH]c(-c2ccncc2)n1`, the inhibition was -3.63%.

Regarding `CCCCN=C1C([N+](=O)[O-])=CC=C2C1=NC1(CCCCC1)N2O`, the inhibition is 7.2%. Consider `COc1cc(CNCCN(C)C)ccc1OCc1c(F)cccc1Cl`, for which the inhibition was 7.89%. For the molecule `Cc1cc(C)n(C(=O)CCNC(=O)c2ccccc2Cl)n1`, the inhibition is -1.83%.

As to `Cc1cccnc1CCNC(=O)C1CCC(=O)N(Cc2cccc(F)c2)C1` (stereo not given), the inhibition is 2.19%. In the case of `CC(=O)c1c(C)[nH]c(C(=O)N2CCN(S(=O)(=O)c3ccc(F)c(F)c3)CC2)c1C`, the inhibition is 0.06%. For `COC(=O)C1=C(C)N(C)C(=O)NC1c1ccc([N+](=O)[O-])o1` (stereo not given), the inhibition is 0.98%.

Turning to `COC(=O)CNC(=O)C(CCSC)NC(C)=O` (stereo not given), the inhibition is -4.04%. As to `O=c1[nH]cccc1-c1nc2ccccc2n1Cc1ccc(Cl)cc1`, the inhibition is 6.48%. In the case of `c1coc(-c2nc3nc4ccccc4n3nc2-c2ccco2)c1`, the inhibition was 41.5% (active). As to `CN(Cc1ccccc1)C(=O)C1CCCN(c2ncnc3c2nc2n3CCCCC2)C1` (stereo not given), the inhibition was 3.41%. The figure for `COC(=O)Cc1ccc(N(Cc2ccccc2F)S(=O)(=O)c2ccc(Br)cc2)cc1` is 8.61%; for `N#Cc1ccc(S(=O)(=O)NCC(=O)OCC(=O)NCCc2ccccc2)cc1` it is -8.29%; for `CCC(=O)NCc1cc(-c2nn(C)c(=O)c3ccccc23)ccc1OC` it is -3.52%. In the case of `COC(=O)C1=C(C)NC2=C(C(=O)c3ccccc32)C1c1ccc(-c2ccc(C(=O)O)cc2)o1` (stereo not given) it was 46.5% (active); in that of `CCN(CC)S(=O)(=O)N1CCC(C(=O)NC(C)CCc2ccccc2)CC1` (stereo not given), 9.79%; in that of `CCC(C)C(NC(=O)C1CCC(=O)N1C(=O)OCc1ccccc1)C(=O)NC(C(=O)N1CCCC1C(N)=O)C(C)CC` (stereo not given), -7.74%. With `CC(=O)Nc1ccc(S(=O)(=O)N2CCC(C(=O)N[C@@H](Cc3ccccc3)C(=O)O)CC2)cc1`, the inhibition was -0.21%. For `COCCNC(=S)Nc1cc(S(=O)(=O)N2CCOCC2)ccc1N1CCCCC1`, the inhibition is 7.35%. The figure for `CCSC(C)CC1C/C(=N/O)c2c(C)noc2C1` (stereo not given) is 4.48%; for `O=C1Nc2ccc([N+](=O)[O-])cc2C1=Nc1cccc(CO)c1` it is 31.8% (active). On to `CC/C(=N\NC(=O)c1c(C)nc2ccccn12)c1ccc(Cl)cc1`, for which the inhibition is 2.04%. As for `O=Cc1cn(-c2ccccc2)nc1-c1ccccn1`, the inhibition is 0.88%. For `O=C(Nc1ccc(OC(F)(F)F)cc1)c1ccc2c(c1)no[n+]2[O-]`, the inhibition was 51.2% (active).

On to `CCCC1OC23CCCCC2C(C#N)(C#N)C1(C#N)C(=N)O3` (stereo not given), for which the inhibition was 27.8% (active). `C/C(=N\Nc1ccc(Cl)nn1)c1ccccc1O`: the inhibition was 4.6%.

On to `COc1ccc(C(=O)C(C)OC(=O)c2cccc(S(=O)(=O)Nc3c(C)n(C)n(-c4ccccc4)c3=O)c2)cc1` (stereo not given), for which the inhibition is 10%. As for `CC(C)c1ccc(-c2nn[nH]n2)cc1`, the inhibition is 5.47%. In the case of `Cc1ccc(N=C2NC(=O)/C(=C/C=C/c3ccco3)S2)cc1C`, the inhibition was -1.25%. Turning to `CC(C)C(=O)Nc1oc(-c2ccccc2)cc1C#N`, the inhibition was 1.75%.

For the molecule `CCCN(CCC)C(=O)C1c2ccccc2Oc2ccccc21`, the inhibition was 27.8% (active). Turning to `CC(C)N(C)C(=O)CCc1nnc(CCc2c[nH]c3ccccc23)o1`, the inhibition was 1.11%.

Turning to `COc1ccc(-c2cc3n(n2)CCc2nc4ccccc4n2-3)cc1`, the inhibition is 1.18%. As for `O=C(COc1ccc(S(=O)(=O)NCc2ccccc2)cc1)N1CCOCC1`, the inhibition was -1.1%. Regarding `CC(NC(=O)COc1cccnc1[N+](=O)[O-])c1ccc(Cl)cc1Cl` (stereo not given), the inhibition is 9.45%.
